Source: PubChem (National Center for Advancing Translational Sciences (NCATS))
A selection: hits, their analogues and other compounds. The true share with any hit is near 0.81%.
TbPYK inhibitor: T. brucei pyruvate kinase inhibition; Potency, µM (series often up to 76.8 µM), without a hit: top-dose activity, negative = inhibition, hits mostly inhibitors; TbPYK enzyme, Kinase-Glo Plus ATP luminescence, 45 min; Q57TT1; 0.12% of 410,000 active; also: potency is read from the fitted curve at half-maximal effect; % is scaled to controls: 0 for no effect and ±100 for the full control effect; nearly all actives have a fitted effect of over 50% in size
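ADP (130 uM final) triggers the TbPYK reaction after compound addition; incubation is 45 min at room temperature. Kinase-Glo Plus is then added and luminescence imaged. Normalized data are fitted to concentration-effect curves.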
AMA1 RON2 block: disrupts binding of P. falciparum AMA1 to RON2 | Potency, µM (top dose mostly 58.2 µM), for the others: at the top dose activity change, negative = inhibition, most hits filed as inhibitors | AlphaScreen AMA1-biotinylated RON2 peptide binding | 0.2% of 360,000 active;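 also: potency is read from the fitted curve at half-maximal effect; 0% = vehicle wells and -100% = peptide control; nearly all actives have a fitted effect of over 45% in size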
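AMA1 (3D7) with his tag at 25 nM final met compounds first, then biotinylated RON2 peptide at 25 nM; detection used donor plus acceptor beads, 10 µg/mL apiece, read by AlphaScreen after 30 min at room temperature.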
SARS PLpro yeast-1: inhibitors of SARS-CoV papain-like protease in yeast; Potency, µM (titrated, usually from 32.9 µM), for the others: top-dose activity, positive = growth rescue, actives largely listed as activators; 0.19% of 330,000 active; S. cerevisiae expressing SARS-CoV PLpro, growth rescue; calls by dose curve; also: potency is read from the fitted curve at half-maximal effect; 0% is about no effect; nearly all actives have a fitted effect of over 55% in size
LmPK inh: LmPK (Leishmania mexicana) enzyme inhibition. Q27686. purified LmPK, Kinase-Glo ATP luminescence, 1 h. Potency, µM (doses to about 57.5 µM), inactives show top-dose activity change, negative = inhibition, hits mostly inhibitors. 0.37% of 290,000 active. AID 1721; also: potency is read from the fitted curve at half-maximal effect; % is scaled to controls: 0 for no effect and ±100 for the full control effect
Target sequence (Q27686 whole entry, looked up): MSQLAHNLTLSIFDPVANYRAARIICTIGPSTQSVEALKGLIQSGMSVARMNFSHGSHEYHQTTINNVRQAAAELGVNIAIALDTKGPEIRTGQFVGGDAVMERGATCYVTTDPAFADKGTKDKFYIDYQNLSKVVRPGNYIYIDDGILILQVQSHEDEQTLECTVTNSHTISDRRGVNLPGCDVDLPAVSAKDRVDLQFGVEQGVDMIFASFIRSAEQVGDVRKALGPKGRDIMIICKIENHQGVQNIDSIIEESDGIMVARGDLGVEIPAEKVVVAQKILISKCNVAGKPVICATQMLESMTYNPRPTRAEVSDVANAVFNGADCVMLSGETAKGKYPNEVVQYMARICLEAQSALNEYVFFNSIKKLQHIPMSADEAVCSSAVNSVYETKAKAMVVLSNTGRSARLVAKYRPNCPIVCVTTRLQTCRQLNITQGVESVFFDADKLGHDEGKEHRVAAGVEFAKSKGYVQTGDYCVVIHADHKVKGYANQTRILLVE
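Purified LmPK (0.1 nM) converted ADP (0.1 mM) to ATP with PEP (0.5 mM) in imidazole buffer pH 7.2 with KCl and MgCl2, 1 h at room temperature. ATP was read by Kinase-Glo luminescence; data normalized to uninhibited and no-enzyme controls.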
RE007 growth inh: less growth of the S. pombe RE007 Vpr strain | Potency, µM (titrated, usually from 92.2 µM), for the others: at the highest dose activity change, negative = less growth, actives largely listed as inhibitors | S. pombe RE007 Vpr strain, BacTiter-Glo ATP luminescence, 24 h | 0.21% of 360,000 active; active = well fitted falling curve with a large enough effect; inconclusive = small, poorly fitted or top-dose-only effect; inactive = no such curve, though single readings can be large or run the other way; also: potency is read from the fitted curve at half-maximal effect; % is scaled to controls: 0 for no effect and ±100 for the full control effect; nearly all actives have a fitted effect of over 50% in size
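Fission yeast RE007 carrying one integrated HIV-1 vpr copy, seeded at OD 0.01 in PMG+AL medium with 23 nL pinned compound. Grown 24 h at 30 degrees; viability read by BacTiter-Glo luminescence after 5 min.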
SARS PLpro yeast-2: Inhibits SARS-CoV PLP in yeast, hit validation | calls only | shares compounds with SARS PLpro yeast-1 | 19% of 1,000 active | yeast expressing SARS-CoV PLpro, growth phenotype rescue; call rule not given here
An asterisk follows results filed as active; i = inactive; ? = inconclusive; . = no result given; + = active, no number; [ ] = another dose, or the depositor's remark. Unless noted, calls follow the shape of the dose curve; as a rule, active = well fitted curve in the direction sought with a large enough effect; inconclusive = small, poorly fitted or top-dose-only effect, or another doubt; inactive = no such curve, though single readings can be large; an effect the other way counts as inactive or inconclusive.

SMILES	TbPYK inhibitor	AMA1 RON2 block	SARS PLpro yeast-1	LmPK inh	RE007 growth inh	SARS PLpro yeast-2
COc1ccccc1/C=C/C=N/N1CCN(Cc2ccc(Cl)cc2)CC1	3%	?	-9%	6%	7%	.
Cc1ccccc1C(=O)/C(C#N)=N/Nc1c(C)n(C)n(-c2ccccc2)c1=O	-6%	-2%	20µM*	0%	.	i
CN(CC(=O)Nc1ccncc1)S(=O)(=O)c1ccc(Br)cc1	-3%	1%	7%	3%	-6%	.
C/C(=N\NC(=S)NC1CCCCC1)c1ccc(C#N)cc1	-6%	51%	16µM*	-2%	-7%	+
CCOC(=O)[C@]12CCC=C1N(Cc1ccc(Cl)cc1Cl)C(=O)[C@H](CC(=O)NCCCOC)C2	1%	0%	.	.	3%	.
CCCCOc1cccc(C(=O)N(Cc2ccc(N(C)C)cc2)C2CCS(=O)(=O)C2)c1 (configuration not stated)	-6%	.	.	.	.	.
COc1ccc(OC)c(CN2C(=O)c3ccccc3C2c2nnnn2C(C)C)c1 (configuration not stated)	7%	4%	.	.	-13%	.
Oc1ccc(/C=N/Nc2ncc(Br)cn2)c(O)c1	-10%	27%[11.6 µM]	?	-6%	-3%	i
Cc1cccc(NC(=O)COC(=O)CNC(=O)C2CCCCC2)c1	-1%	29%	?	5%	-3%	i
Cc1ccccc1S(=O)(=O)Cc1ccc(C(=O)NCCCN2CCN(C)CC2)o1	-1%	3%	?	-1%	9%	i
O=C1/C(=C\c2cccc(O)c2O)SC(=S)N1Cc1ccccc1	-19%	-6%	-9%	-3%	?	.
Cc1[nH]c(=S)sc1Cc1ccc(Cl)c(Cl)c1	.	.	?	-8%	.	+
COc1ccc(N2CCN(S(=O)(=O)CCNC(=O)C3CC3)CC2)cc1	-9%	-9%	-5%	.	-6%	.
C=CCNC(=O)C1CC2Cn3c(nc4cc(Cl)c(Cl)cc43)C2N1C (configuration not stated)	-2%	-2%	?	.	6%	i
CCCCCC(C)NC(=O)c1ccoc1C (configuration not stated)	2%	12%	.	3%	?	i
O=C(Nc1nc(-c2ccccc2)cs1)c1ccc2c(=O)n3c(nc2c1)CCCCC3	5%	-7%	?	4%	-13%	i
Cc1ccc2[nH]cc(C(=O)CCl)c2c1	-4%	0%	.	-1%	-7%	i
CCOC(=O)N1CCN(C(=O)CCS(=O)(=O)c2cc3c(cc2Cl)NC(=O)CO3)CC1	4%	5%	?	-6%	-8%	i
C=CCn1c(Cc2ccccc2)n[nH]c1=S	?	33%	1%	0%	10%	.
CCOC(=O)c1cnc(Nc2nc3ccccc3o2)nc1CSc1nnc(C)s1	-5%	77%	.	.	-10%	.
Cc1ccc([N+](=O)[O-])cc1NC(=O)C1CCN(S(C)(=O)=O)CC1	-7%	11%	?	1%	-6%	i
COc1cccc(/C=N/NC(=O)C(=O)N2CCCCCC2)c1O	-10%	76%	6%	-14%	0%	.
CCCC(=O)NC(c1cccc([N+](=O)[O-])c1)c1ccc2cccnc2c1O (configuration not stated)	-13%	-70%	.	.	-23%	.
CC(CN(C)C)CN1c2ccccc2S(=O)(=O)c2ccccc21 (configuration not stated)	3%	.	.	.	.	.
O=C(CCCN1CCN2CCCC2C1)c1ccc(F)cc1 (configuration not stated)	3%	.	.	.	.	.
SMILES	TbPYK inhibitor	AMA1 RON2 block	SARS PLpro yeast-1	LmPK inh	RE007 growth inh	SARS PLpro yeast-2
CCCCCN(C(=O)NC(=O)Nc1ccc(C)cc1)S(=O)(=O)c1ccccc1	-1%	-3%	3.2µM*	1%	-5%	i
Cc1ccc(/C(=C\CN2CCCC2)c2cccc(/C=C/C(=O)O)n2)cc1	3%	.	.	.	.	.
N#Cc1nc(-c2ccc(F)cc2)oc1N1CCCC1	-25%	-21%	?	-3%	10%	i
CCOc1cc(C(c2c(C)[nH]n(-c3ccccc3)c2=O)c2c(C)[nH]n(-c3ccccc3)c2=O)ccc1O	0%	.	.	.	.	.
O=C(CSc1cn(CCNC(=O)c2cccc(C(F)(F)F)c2)c2ccccc12)Nc1ccc2c(c1)OCCO2	-7%	.	.	.	.	.
Cc1cc(C)c(S(=O)(=O)N2CCCOC2CNC(=O)C(=O)NCCCn2ccnc2)c(C)c1 (configuration not stated)	-1%	7%	?	-3%	8%	?
Cc1cc(/C=N/n2c(COc3ccccc3C)nc3ccccc3c2=O)c(O)c([N+](=O)[O-])c1	-2%	?	3.5µM*	-8%	-1%	+
COc1ccccc1CNC(=O)CN1NS(=O)(=O)c2ccccc2C1=O	8%	2%	0%	.	-9%	.
CCC(C)C(C(=O)OCC[N+](C)(CC)CC)c1ccccc1 (configuration not stated)	1%	.	.	.	.	.
CC1CC1C(=O)N(C)CC(=O)Nc1ccc(Cl)c(C(F)(F)F)c1 (configuration not stated)	2%	0%	?	.	1%	i
